Data taken from PubChem BioAssay (NCI).
This is part of a sample that, as a whole, favours compounds with a hit. Of some 83,000 tested, about 20% had one in any assay.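 Note: values are percent growth. 100 is the growth of untreated cells, values between 100 and 0 indicate rising inhibition; between -100 and 0 indicates cell death.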 Active and inactive are the calls of the source. Rule for the calls: active = growth percent below 10; inactive = the rest.

Experiments:
Assay in all cases: NCI-60 one-dose screen, 48 h (100 = growth as untreated, 0 = no growth, -100 = all killed)
DU-145 prostate = details: 10 µM unless noted
K-562 leukemia = details: 10 µM unless noted
MALME-3M melanoma = details: 10 µM unless noted
RXF 393 renal = details: 10 µM unless noted
SF-295 CNS = details: 10 µM unless noted
UACC-257 melanoma = details: 10 µM unless noted
M14 melanoma = details: 10 µM unless noted
SK-MEL-5 melanoma = details: 10 µM unless noted
UACC-62 melanoma = details: 10 µM unless noted
LOX IMVI melanoma = details: 10 µM unless noted
SK-MEL-2 melanoma = details: 10 µM unless noted
A498 renal = details: 10 µM unless noted
HL-60(TB) leukemia = details: 10 µM unless noted
CCRF-CEM leukemia = details: 10 µM unless noted
OVCAR-4 ovarian = details: 10 µM unless noted
IGROV1 ovarian = details: 10 µM
OVCAR-3 ovarian = details: 10 µM unless noted
BT-549 breast = details: 10 µM
HCC-2998 colon = details: 10 µM unless noted
SR leukemia = details: 10 µM

Measured: growth

C1CNC2CCCC2C1 (configuration not stated)
inactive: DU-145 prostate 107% | K-562 leukemia 112% | MALME-3M melanoma 99.4% | RXF 393 renal 93.1% | SF-295 CNS 104% | UACC-257 melanoma 106% | M14 melanoma 107% | SK-MEL-5 melanoma 96.7% | UACC-62 melanoma 108% | LOX IMVI melanoma 101% | SK-MEL-2 melanoma 106% | A498 renal 107% | HL-60(TB) leukemia 117% | CCRF-CEM leukemia 106% | OVCAR-4 ovarian 102% | IGROV1 ovarian 117% | OVCAR-3 ovarian 107% | BT-549 breast 102% | HCC-2998 colon 107%

COc1cc(C2=NN(c3ccccc3)C(c3sc(N(CCCl)CCCl)nc3Cl)C2)cc(OC)c1OC (configuration not stated)
inactive: DU-145 prostate 102% | K-562 leukemia 74.3% | MALME-3M melanoma 121% | RXF 393 renal 106% | SF-295 CNS 89.4% | UACC-257 melanoma 87.4% | M14 melanoma 91.5% | SK-MEL-5 melanoma 88.4% | UACC-62 melanoma 48.4% | LOX IMVI melanoma 92.7% | SK-MEL-2 melanoma 85.2% | A498 renal 93.2% | HL-60(TB) leukemia 96.2% | CCRF-CEM leukemia 87.9% | SR leukemia 84.2% | OVCAR-4 ovarian 87.5% | IGROV1 ovarian 106% | OVCAR-3 ovarian 98.7% | BT-549 breast 95.4% | HCC-2998 colon 99.9%

c1ccc2nc(OCCN3CC3)ccc2c1
active: SR leukemia -13.3%
inactive: DU-145 prostate 98.6% | K-562 leukemia 26.8% | MALME-3M melanoma 113% | RXF 393 renal 59.1% | SF-295 CNS 75.8% | UACC-257 melanoma 59% | SK-MEL-5 melanoma 98.6% | UACC-62 melanoma 79.3% | LOX IMVI melanoma 86.3% | SK-MEL-2 melanoma 96.3% | A498 renal 102% | HL-60(TB) leukemia 72.7% | CCRF-CEM leukemia 31.7% | OVCAR-4 ovarian 75.3% | IGROV1 ovarian 35.1% | OVCAR-3 ovarian 74.3% | HCC-2998 colon 86.7%

Nc1c(Br)cc2c3c(cccc13)-c1ccccc1-2
active: SR leukemia 9.02%
inactive: DU-145 prostate 70% | K-562 leukemia 38.3% | RXF 393 renal 80.2% | SF-295 CNS 74.5% | UACC-257 melanoma 88.4% | M14 melanoma 58.5% | SK-MEL-5 melanoma 84.8% | UACC-62 melanoma 81.2% | LOX IMVI melanoma 53.7% | SK-MEL-2 melanoma 64.4% | A498 renal 70.5% | HL-60(TB) leukemia 82.7% | CCRF-CEM leukemia 48.8% | OVCAR-4 ovarian 62.1% | IGROV1 ovarian 48.1% | OVCAR-3 ovarian 64.4% | BT-549 breast 91.8% | HCC-2998 colon 80.7%

N#C[Se]CCN1C(=O)C2C(C1=O)[C@H]1C=C[C@@H]2S1 (some centres not stated)
inactive: K-562 leukemia 24.3% | UACC-257 melanoma 10.9% | UACC-62 melanoma 18.9% | SK-MEL-2 melanoma 23.4% | OVCAR-4 ovarian 25.3% | HCC-2998 colon 67.4%
active: DU-145 prostate -33.3% | MALME-3M melanoma -40.5% | RXF 393 renal -52.2% | SF-295 CNS -34.8% | M14 melanoma -13.6% | SK-MEL-5 melanoma -52.8% | LOX IMVI melanoma -46% | HL-60(TB) leukemia -48.1% | CCRF-CEM leukemia 8.31% | SR leukemia 6.77% | IGROV1 ovarian -54.4% | OVCAR-3 ovarian -64.6% | BT-549 breast -81%

Cc1cc([N+](=O)[O-])c(Cl)cc1NS(=O)(=O)c1ccccc1
inactive: DU-145 prostate 104% | K-562 leukemia 71% | MALME-3M melanoma 37.9% | RXF 393 renal 91.9% | SF-295 CNS 65.7% | M14 melanoma 62.9% | SK-MEL-5 melanoma 43.6% | UACC-62 melanoma 37.1% | LOX IMVI melanoma 81.2% | SK-MEL-2 melanoma 55.5% | A498 renal 67.2% | HL-60(TB) leukemia 57.3% | SR leukemia 64.3% | OVCAR-4 ovarian 71.4% | IGROV1 ovarian 85% | OVCAR-3 ovarian 71.7% | BT-549 breast 62.5% | HCC-2998 colon 80.6%

CC1=C(SCCC(=O)OCC(=O)NCCC[Te]c2ccccc2)C(=O)c2ccccc2C1=O
inactive: K-562 leukemia 10.2% | RXF 393 renal 25% | UACC-257 melanoma 55.1% | OVCAR-4 ovarian 87.4% | HCC-2998 colon 10.1%
active: DU-145 prostate -6.6% | MALME-3M melanoma -7.94% | SF-295 CNS -35.6% | M14 melanoma -52.4% | SK-MEL-5 melanoma -61.4% | UACC-62 melanoma 2.51% | LOX IMVI melanoma -12.6% | SK-MEL-2 melanoma -33.4% | A498 renal -11.8% | HL-60(TB) leukemia -2.74% | CCRF-CEM leukemia 2.25% | IGROV1 ovarian -35.5% | OVCAR-3 ovarian -25.6% | BT-549 breast -6.68%

Fc1ccc(C2=NN(c3ccccc3)C(c3sc(N(CCCl)CCCl)nc3Cl)C2)cc1 (configuration not stated)
inactive: DU-145 prostate 109% | K-562 leukemia 69.8% | MALME-3M melanoma 102% | RXF 393 renal 102% | SF-295 CNS 85.5% | UACC-257 melanoma 86.7% | M14 melanoma 92.2% | SK-MEL-5 melanoma 83.2% | UACC-62 melanoma 59.8% | LOX IMVI melanoma 83.2% | SK-MEL-2 melanoma 84.5% | A498 renal 92.4% | HL-60(TB) leukemia 103% | CCRF-CEM leukemia 83.1% | SR leukemia 83% | OVCAR-4 ovarian 78.8% | IGROV1 ovarian 82.7% | OVCAR-3 ovarian 91.7% | BT-549 breast 99.5% | HCC-2998 colon 103%
